# Data from PubChem BioAssay (Tox21).
# Unmarked numbers belong to inactive results. Active and inactive are the calls of the source. Calls follow the shape of the dose curve; as a rule, active = well fitted curve in the direction sought with a large enough effect in the repeat runs; inconclusive = weak or mixed curves; inactive = flat fitted curve, though single readings scatter.
# Experiment: qHTS assay to test for compound auto fluorescence at 590 nm (red) in HEK293 cells (AID 720679)
# Conditions: red autofluorescence 540/590 nm; series mostly up to 91.3 µM; fluorescence, % of fluorescent control: at the top concentration
# In short: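 Using HEK293 cells at 2,000 per well, the screen added 23 nL of each compound after cell attachment and incubated overnight (37C, 5% CO2). The plate reader then captured red-label fluorescence, Ex/Em 540/590nm.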
# % is scaled to controls: 0 for no effect and ±100 for the full control effect.
Structure (SMILES),"fluorescence, % of fluorescent control",Potency
O=C1CCc2cc(OCCCCc3nnnn3C3CCCCC3)ccc2N1,-0.0387% [at 46 µM],–
CCCNCCC,-0.793%,–
CC(C(=O)O)c1ccc2c(c1)[nH]c1ccc(Cl)cc12 (centres undefined),0.0446% [at 46 µM],–
O=C1CCc2ccc(OCCCCN3CCN(c4cccc(Cl)c4Cl)CC3)cc2N1,0.245% [at 46 µM],–
COC(=O)C1=C(C)NC(C)=C(C(=O)OCCN2CCN(C(c3ccccc3)c3ccccc3)CC2)C1c1cccc([N+](=O)[O-])c1 (centres undefined),0.063% [at 46 µM],–
C#C[C@]1(OC(C)=O)CC[C@H]2[C@@H]3CCC4=C[C@@H](OC(C)=O)CC[C@@H]4[C@H]3CC[C@@]21C,–,inactive
Nc1nc(-c2ccccc2)cs1,-0.318%,–
CC1(C)[C@@H](O)CC[C@]2(C)[C@H]3C(=O)C=C4[C@@H]5C[C@@](C)(C(=O)O)CC[C@]5(C)CC[C@@]4(C)[C@]3(C)CC[C@@H]12,–,inactive
COc1cccc2c1C(=O)c1c(O)c3c(c(O)c1C2=O)C[C@@](O)(C(C)=O)C[C@@H]3O[C@H]1C[C@H](N)[C@H](O)[C@H](C)O1,8.38% [at 46 µM],–
CCc1cccc(CC)c1NC(=O)CN(CC(=O)O)CC(=O)O,-0.732% [at 18.6 µM],–
Cc1c(C)c2c(c(C)c1OC(=O)c1cccnc1)CC[C@@](C)(CCC[C@H](C)CCC[C@H](C)CCCC(C)C)O2,-0.0269% [at 46 µM],–
CN1CCC[C@@H]1CCO[C@](C)(c1ccccc1)c1ccc(Cl)cc1,0.321% [at 46 µM],–
O=c1oc2cc(O)ccc2c2oc3cc(O)ccc3c12,-0.261%,–
Clc1ccnc(Cl)n1,0.231% [at 95.7 µM],–
O=C1c2ccccc2C(=O)N1SC1CCCCC1,–,inactive
CNc1ccc([N+](=O)[O-])cc1,-0.77%,–
CCOC(=O)c1ccc(C2CCC(NC[C@H](O)COc3ccc(O)c(NS(C)(=O)=O)c3)CC2)cc1 (some centres undefined),0.312%,–
CN(C)c1ccc(C(=C2C=CC(=[N+](C)C)C=C2)c2ccc(N(C)C)cc2)cc1,–,inactive
CCC(C)[O-].CCC(C)[O-].CCOC(=O)/C=C(/C)[O-].[Al+3],0.152%,–

Structure (SMILES),"fluorescence, % of fluorescent control",Potency
CCCCCCCCCCCCCC[N+](C)(C)Cc1ccccc1,–,inactive
Oc1cc(Cl)cc(Cl)c1Cl,-0.0847% [at 95.7 µM],–
C#C[C@]1(O)CC[C@H]2[C@@H]3[C@H](C)CC4=C(CCC(=O)C4)[C@H]3CC[C@@]21C,0.413% [at 46 µM],–
Nc1cc(Cl)c(O)c(Cl)c1,0.195%,–
Cc1ccc(O)c(O)c1,-0.0615%,–
Cc1ccc(C)cc1,-0.203%,–
CN1CCN2c3ccccc3Cc3ccccc3C2C1 (centres undefined),-0.157% [at 46 µM],–
O=C(c1ccc(O)c(O)c1)c1ccc(O)cc1O,-0.159%,–
O=C1NC(=O)[C@@H]2CC=CC[C@H]12,0.0176%,–
CC(C)(C)c1ccc(C(O)CCCN2CCC(C(O)(c3ccccc3)c3ccccc3)CC2)cc1 (centres undefined),–,inactive
Cc1cc(=O)oc2cc(O)cc(O)c12,-0.469%,–
Cc1cc(C(C#N)c2ccc(Cl)cc2)c(Cl)cc1NC(=O)c1cc(I)cc(I)c1O (centres undefined),-1.19% [at 46 µM],–
CC[C@H](C)COC(=O)/C=C/c1ccc(N=Cc2ccc(OC)cc2)cc1,-0.017%,–
COC1=C(OC)C(=O)C(CCCCCCCCCCO)=C(C)C1=O,0.41% [at 46 µM],–
Cc1ccc(O)c(N)c1,0.408%,–
COC(C)=O,–,inactive
CN1CCN(Cc2cc(-c3ccc4[nH]c(=O)oc4c3)co2)[C@@H](c2ccc(F)cc2)C1,0.078%,–
C/C=C/C=C/COC(=O)C(C)C,-0.277%,–

# Experiment: qHTS assay to test for compound auto fluorescence at 535 nm (green) in HEK293 cells (AID 720680)
# Conditions: green autofluorescence 485/535 nm; series mostly up to 91.3 µM; fluorescence, % of fluorescein: at the top concentration
Structure (SMILES),"fluorescence, % of fluorescein",Potency
O=C1CCc2cc(OCCCCc3nnnn3C3CCCCC3)ccc2N1,-0.005% [at 46 µM],–
CCCNCCC,0.0234%,–
CC(C(=O)O)c1ccc2c(c1)[nH]c1ccc(Cl)cc12 (centres undefined),-0.0429% [at 46 µM],–
O=C1CCc2ccc(OCCCCN3CCN(c4cccc(Cl)c4Cl)CC3)cc2N1,-0.0189% [at 46 µM],–
COC(=O)C1=C(C)NC(C)=C(C(=O)OCCN2CCN(C(c3ccccc3)c3ccccc3)CC2)C1c1cccc([N+](=O)[O-])c1 (centres undefined),-0.0731% [at 46 µM],–
C#C[C@]1(OC(C)=O)CC[C@H]2[C@@H]3CCC4=C[C@@H](OC(C)=O)CC[C@@H]4[C@H]3CC[C@@]21C,–,inactive
Nc1nc(-c2ccccc2)cs1,0.0129%,–
CC1(C)[C@@H](O)CC[C@]2(C)[C@H]3C(=O)C=C4[C@@H]5C[C@@](C)(C(=O)O)CC[C@]5(C)CC[C@@]4(C)[C@]3(C)CC[C@@H]12,–,inactive
COc1cccc2c1C(=O)c1c(O)c3c(c(O)c1C2=O)C[C@@](O)(C(C)=O)C[C@@H]3O[C@H]1C[C@H](N)[C@H](O)[C@H](C)O1,–,inactive
CCc1cccc(CC)c1NC(=O)CN(CC(=O)O)CC(=O)O,0.0114% [at 18.6 µM],–
Cc1c(C)c2c(c(C)c1OC(=O)c1cccnc1)CC[C@@](C)(CCC[C@H](C)CCC[C@H](C)CCCC(C)C)O2,0.308% [at 46 µM],–
CN1CCC[C@@H]1CCO[C@](C)(c1ccccc1)c1ccc(Cl)cc1,-0.0129% [at 46 µM],–
O=c1oc2cc(O)ccc2c2oc3cc(O)ccc3c12,0.0625%,–
Clc1ccnc(Cl)n1,-0.0419% [at 95.7 µM],–
O=C1c2ccccc2C(=O)N1SC1CCCCC1,–,inactive
CNc1ccc([N+](=O)[O-])cc1,-0.0171%,–
CCOC(=O)c1ccc(C2CCC(NC[C@H](O)COc3ccc(O)c(NS(C)(=O)=O)c3)CC2)cc1 (some centres undefined),0.129%,–
CN(C)c1ccc(C(=C2C=CC(=[N+](C)C)C=C2)c2ccc(N(C)C)cc2)cc1,–,inactive
CCC(C)[O-].CCC(C)[O-].CCOC(=O)/C=C(/C)[O-].[Al+3],-0.0288%,–

Structure (SMILES),"fluorescence, % of fluorescein",Potency
CCCCCCCCCCCCCC[N+](C)(C)Cc1ccccc1,–,inactive
Oc1cc(Cl)cc(Cl)c1Cl,-0.0085% [at 95.7 µM],–
C#C[C@]1(O)CC[C@H]2[C@@H]3[C@H](C)CC4=C(CCC(=O)C4)[C@H]3CC[C@@]21C,-0.0837% [at 46 µM],–
Nc1cc(Cl)c(O)c(Cl)c1,0.0291%,–
Cc1ccc(O)c(O)c1,-0.0299%,–
Cc1ccc(C)cc1,-0.152%,–
CN1CCN2c3ccccc3Cc3ccccc3C2C1 (centres undefined),0.0283% [at 46 µM],–
O=C(c1ccc(O)c(O)c1)c1ccc(O)cc1O,0.0185%,–
O=C1NC(=O)[C@@H]2CC=CC[C@H]12,0.067%,–
CC(C)(C)c1ccc(C(O)CCCN2CCC(C(O)(c3ccccc3)c3ccccc3)CC2)cc1 (centres undefined),–,inactive
Cc1cc(=O)oc2cc(O)cc(O)c12,-0.0809%,–
Cc1cc(C(C#N)c2ccc(Cl)cc2)c(Cl)cc1NC(=O)c1cc(I)cc(I)c1O (centres undefined),0.493% [at 46 µM],–
CC[C@H](C)COC(=O)/C=C/c1ccc(N=Cc2ccc(OC)cc2)cc1,0.0085%,–
COC1=C(OC)C(=O)C(CCCCCCCCCCO)=C(C)C1=O,-0.0026% [at 46 µM],–
Cc1ccc(O)c(N)c1,0.0515%,–
COC(C)=O,–,inactive
CN1CCN(Cc2cc(-c3ccc4[nH]c(=O)oc4c3)co2)[C@@H](c2ccc(F)cc2)C1,-0.0102%,–
C/C=C/C=C/COC(=O)C(C)C,0.208%,–
